We go through 26 molecules from PubChem BioAssay AID463173 (ICCB-Longwood Screening Facility, Harvard Medical School, 2010).

In all, about 52,000 compounds went through this assay and about 1,700 (3.3%) were called active. No stated cut-off is given here; in the data, active means survival mostly below about 52% (no sharp cut-off); inactive means mostly above about 56%. For the sample, actives were picked, then their nearest neighbours and some compounds at random.

The test system of the assay is Wild type. Briefly: S. aureus survival, RN4220 and DeltatarO strains – OD600, teichoic acid synthesis inhibitors, primary screen (AID 463173). Particulars: S. aureus RN4220 wild type/DeltatarO growth, OD600, 18 h, stronger effect = lower value, screened at 18.75 µg/mL (by protocol).
For `COc1ccc(CNC(=O)c2cccc(NC(=O)N3CCSc4ncccc43)c2)cc1`, the survival is 67% (inactive).

Consider `CCCn1c(N2CCN(CC(=O)Nc3ccc(Cl)cc3)CC2)nc2ccccc21`, for which the survival was 118% (inactive). The same measure for `Cc1ccc(N(C)C(=O)C2CCCN(c3ncnc4c3nc3n4CCCCC3)C2)cc1C` (stereo unspecified): 127% (inactive); for `CCC(Oc1ccccc1-c1nnc(-c2ccccc2)o1)C(=O)Nc1ccc(C(C)=O)cc1` (stereo unspecified): 118% (inactive). The same measure for `COC(=O)c1c(NC(=O)CCCOc2ccc(C(C)(C)C)cc2)sc2c1C(C(=O)OC)CC2` (stereo unspecified): -2% (active); for `Cc1ccc(C(c2sc3nc(-c4ccco4)nn3c2O)N2CCN(Cc3ccccc3)CC2)cc1` (stereo unspecified): 121% (inactive); for `COc1cccc2sc(N3CCN(C(=O)CS(=O)(=O)c4ccc(Cl)cc4)CC3)nc12`: -6% (active). `Cc1ccc2c(c1)-c1nc(-c3ccccc3)cc(-c3ccccc3)c1CO2`: the survival is 79% (inactive).

As for `COc1ccc(CN(C(=O)c2cc(=O)c3ccccc3o2)C2CCS(=O)(=O)C2)cc1OC` (stereo unspecified), the survival was 118% (inactive). The figure for `O=C(CSc1nc2c([nH]c3ccccc32)c(=O)n1-c1ccccc1F)Nc1cccc(C(F)(F)F)c1` is 71% (inactive); for `O=S(=O)(c1ccccc1)c1nc(-c2ccccc2F)oc1N1CCOCC1` it is 77% (inactive); for `FC(F)(F)c1cccc(N2CCN(c3nc4ccccc4n4cnnc34)CC2)c1` it is 2% (active). As to `CCOc1ccc(CNC(=O)c2ccc3c(c2)nc2n3CCOC2)cc1`, the survival was 57% (inactive). The figure for `COc1ccc(C)cc1Nc1c2c(nc3nc(-c4cccs4)nn13)CCCC2` is 63% (inactive). `CCOc1ccc(NC(=O)CSc2ncc3c(n2)-c2cc(Cl)ccc2N(C)S3(=O)=O)cc1`: the survival is -3% (active). The same measure for `CCc1ccc(-n2nnc(-c3nsc(NC(=O)c4ccccc4Cl)n3)c2C)cc1`: 12% (active); for `CCOC(=O)c1cnc2c(ccc3ccccc32)c1Nc1ccc(C(C)=O)cc1`: 0% (active); for `COc1cccc(-n2c(SCC(=O)c3ccc(Cl)cc3)nc3c([nH]c4ccccc43)c2=O)c1`: 45% (inactive). The same measure for `Cc1ccc(C)c(N2CCN(C(=O)c3ccc(NC(=O)c4nsc5ccccc45)cc3)CC2)c1`: 63% (inactive); for `Cc1ccccc1OCCn1c(CCNC(=O)C(C)(C)C)nc2ccccc21`: 75% (inactive); for `CN(Cc1nc(-c2ccc(Cl)cc2)no1)S(=O)(=O)c1ccccc1`: 82% (inactive). The same measure for `CCOc1ccccc1N1CC(c2nc3ccccc3n2CCOc2ccccc2OC)CC1=O` (stereo unspecified): 107% (inactive); for `CCCCCn1c(NCc2ccccc2OC)nc2ccccc21`: -5% (active). In the case of `CCc1ccc(CNC(=O)CCSCc2ccccc2F)cc1`, the survival was 70% (inactive). The figure for `CCOC(=O)N1CCc2c(sc3c2c(=O)n(Cc2ccccc2)c(=O)n3CC(=O)Nc2ccc(F)cc2)C1` is 87% (inactive). As for `Cc1ccc(NC(=O)NCCOCCn2c(=O)oc3ccccc32)c(C)c1`, the survival was 88% (inactive).
